Test results taken from PubChem BioAssay AID588397 (National Center for Advancing Translational Sciences (NCATS), 2011).
Where “and” joins values, the source holds several entries; their conditions need not be identical. Equal entries are not always repeated. The campaign covered roughly 1,300 compounds. About 1,000 (77%) were called active. Another 7% or so got no clear call; they are omitted. The call rests on the fitted dose curve; in most records, active means well fitted inhibition curve with a large enough effect; inconclusive means small, poorly fitted or top-dose-only effect; inactive means no such curve, though single readings can be large or run the other way. So high a share suggests a set chosen from earlier hits. This is one part of the list.

Assay: qHTS of small molecules that selectively kill Giardia lamblia: Hit Validation.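 Further: viability measured as ATP content by luminescence so killing lowers signal; trophozoites exposed to compounds for 48 h anaerobically at 37 °C; nearly all actives have a fitted effect of over 65% in size.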
Details: Giardia lamblia trophozoite viability, dose-response; series mostly up to 38.3 µM
In short: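 Anaerobic 48 hrs incubation at 37 deg C of 100 trophozoites/well with test compounds; ATPLite 1-Step luminescence, 15-30 min RT, reports cellular ATP as viability.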
Potency means the concentration at half of the fitted maximal effect.

SMILES	Potency
Cc1cc(C2=NNC(=NC3CC3)SC2)c(C)n1-c1ccccc1F	1.45 µM (active)
C=CCNc1ncnc2sc(SC)nc12	inactive
CCN1C(=O)[C@H]2[C@H]3CN=C(SCc4ccccc4)N3[C@@](Cc3ccccc3)(C(=O)OC)[C@H]2C1=O	inactive
Cc1ncc([N+](=O)[O-])n1CC(O)CCl (stereo not given)	1.16 µM (active)
Cc1ccnc(NC(=O)c2ccc3c(c2)OCO3)c1	2.59 µM (active)
CN=C1C=C/C(=N/N=c2\ccn(O)cc2C)C=C1C	1.45 µM (active)
Cc1cc(Nc2ccccc2)c2c([N+](=O)[O-])ccc(C)c2n1	0.259 µM (active)
O=[N+]([O-])c1cccc(S(=O)(=O)c2ccc(NCCOCCO)c([N+](=O)[O-])c2)c1	1.63 µM (active)
O=C(Nc1ccccc1Cl)c1ccc([N+](=O)[O-])o1	1.3 µM (active)
COc1ccc(-c2cn3ccsc3n2)cc1	9.18 µM (active)
CCOC(=O)c1nnn(-c2ccc([N+](=O)[O-])cc2[N+](=O)[O-])c1C	8.18 µM (active)
O=[N+]([O-])c1ncc(Br)cc1Nc1ccccc1	0.516 µM (active)
COc1ccc(C(=O)c2c(C)oc3cc([N+](=O)[O-])c(O)c([N+](=O)[O-])c23)cc1	1.83 µM (active)
O=C(COc1cccnc1[N+](=O)[O-])NCCc1ccc(Cl)cc1	3.65 µM (active)
COc1ccc(S(=O)(=O)N2CCOCC2)cc1NC(=O)COc1cccnc1[N+](=O)[O-]	5.79 µM (active)
COc1cc2nc(N3CCN(C)CC3)nc(NC3CC3)c2cc1OC	0.365 µM (active)
Cc1cccc(NC(=O)c2ccc([N+](=O)[O-])o2)c1	0.729 µM (active)
COc1cc(/C=C2\SC(=O)N(c3ccc(Cl)cc3)C2=O)cc([N+](=O)[O-])c1O	4.1 µM (active)
O=C(NCCc1ccccc1)c1ccc(CS(=O)(=O)c2ccc(Cl)cc2)o1	inactive
O=c1cc[nH]c2ccc([N+](=O)[O-])cc12	4.1 µM (active)
Cc1ncc([N+](=O)[O-])n1CCOC(=O)NC(NCc1cccnc1)C(Cl)(Cl)Cl (stereo not given)	0.46 µM (active)
O=C(CCN1C(=O)c2ccccc2C1=O)NCc1ccc(F)cc1	inactive
COc1ccc(C(=O)c2c3ccc([N+](=O)[O-])cc3[n+]([O-])n2CCCC(N)=O)cc1	4.1 µM (active)
O=C1CCCN1CCCN=c1c([N+](=O)[O-])nn(-c2ccc(Cl)cc2)n1O	3.65 µM (active)
CC(Oc1ccccc1)C(=O)Nc1nnc(S(=O)(=O)N2CCCCCC2)s1 (stereo not given)	5.16 µM (active)
Cc1cc(C(=O)N/N=C/c2ccc(O)c([N+](=O)[O-])c2)n[nH]1	6.5 µM (active)
COc1ccc(C(=O)c2c3ccccc3[n+]([O-])n2CCCN)cc1	1.03 µM (active) and 3.26 µM (active)
CCOC(=O)C1CCN(c2ccc([N+](=O)[O-])c(C(C)=O)c2)CC1	2.31 µM (active)

SMILES	Potency
O=C1NCCN1c1ncc([N+](=O)[O-])s1	0.103 µM (active)
Cn1nc(-c2cccnc2)nc2c(=O)n(C)c(=O)nc1-2	4.1 µM (active)
COC(=O)/C(=C\c1ccc([N+](=O)[O-])o1)NC(=O)c1ccccc1	1.03 µM (active)
Cc1cc(C(=O)COc2cccnc2[N+](=O)[O-])c(C)n1Cc1ccco1	0.65 µM (active)
CC(C)(C)c1cc(C(=O)N/N=C/c2ccc([N+](=O)[O-])s2)n[nH]1	3.65 µM (active)
O=C1c2cc(F)ccc2-n2c1nc1ccccc1c2=O	1.83 µM (active)
Cc1ccccc1-c1nc2c(=O)n(C)c(=O)nc-2n(C)n1	0.115 µM (active)
CN(C(=O)CSc1nc2ccc([N+](=O)[O-])cc2s1)C1CCS(=O)(=O)C1 (stereo not given)	1.45 µM (active)
O=C(CCN=C1NS(=O)(=O)c2ccccc21)OCC(=O)c1ccc(F)c(F)c1	inactive
N#C/C(=C(/O)c1ccc([N+](=O)[O-])s1)c1nc2ccccc2[nH]1	2.31 µM (active)
O=[N+]([O-])c1ccc2nc(-c3ccc(OC(F)F)cc3)cn2c1	2.31 µM (active)
CC(=O)Nc1ccc(NC(=O)c2c([N+](=O)[O-])cnn2C)cc1	1.3 µM (active)
CCOC(=O)N/N=C\c1ccc([N+](=O)[O-])s1	4.1 µM (active)
COc1ccccc1NCCC(=O)OCC(=O)NC1CCCCCC1	inactive
Cc1cc2ccccn2c1C(=O)c1ccc([N+](=O)[O-])cc1[N+](=O)[O-]	4.6 µM (active)
N#Cc1c(N2CCN(c3ccc([N+](=O)[O-])cc3)CC2)[n+](=O)c2ccc(Cl)cc2n1[O-]	1.3 µM (active)
Cc1cc(N/N=C/c2ccc([N+](=O)[O-])o2)nc2ccccc12	1.83 µM (active)
Cc1ccc(C(=O)c2c3ccc([N+](=O)[O-])cc3[n+]([O-])n2CCC(N)=O)cc1	6.5 µM (active)
O=C(CSc1ccsc1[N+](=O)[O-])NCCc1ccc(Cl)cc1	1.3 µM (active)
Cc1ncc([N+](=O)[O-])n1CCOC(=O)NC(NCc1ccccc1)C(Cl)(Cl)Cl (stereo not given)	0.206 µM (active)
CCOC(=O)N1CCN(C(=O)c2cc(-c3ccc(OCC)cc3)nc3ccccc23)CC1	2.9 µM (active)
COc1ccc(N(Cc2ccccc2)C(=O)OC(C)(C)C)c(C(=O)N(C)OC)c1	inactive
CCCSc1ccc2nc(NC(=O)OC)[nH]c2c1	0.516 µM (active)
O=C(COc1cccnc1[N+](=O)[O-])Nc1cc(Cl)ccc1Cl	4.6 µM (active)
CCn1nnc(NC(=O)c2ccc(C(C)(C)C)cc2)n1	7.29 µM (active)
Cc1ccc(N=c2c([N+](=O)[O-])nn(-c3ccccc3)n2O)c(C)c1	1.03 µM (active)
COc1cc(C2C(C(=O)c3ccc(C)o3)=C(O)C(=O)N2c2cc(C)on2)ccc1OCc1ccccc1 (stereo not given)	inactive
